Inconclusive results are not listed. Values without a mark were called inactive. The source made the active and inactive calls. Calls follow the shape of the dose curve; as a rule, active = well fitted activation curve with a large enough effect in the repeat runs; inconclusive = weak or mixed curves; inactive = flat fitted curve, though single readings scatter.
% is scaled to controls: 0 for no effect and ±100 for the full control effect; potency is read from the fitted curve at half-maximal effect.

The experiment can be described thus: A CellTox Green Cytotoxicity Assay to monitor cytotoxicity in HepG2 cells - 40 hour (AID 1224879). Also: nearly all actives have a fitted effect of over 40% in size. As to conditions: CellTox Green fluorescence; series mostly up to 76.8 µM; cytotoxicity increase: at the top concentration. The gist of the method: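 Cells and non-lytic dye reagent are dispensed together (600 HepG2 cells/well) and incubated 5 h before DMSO compound transfer. Kinetic fluorescence is then recorded in the same wells during 40 h at 37 C.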
As to `CCC[CH2][Sn]([CH2]CCC)([O]C(C)=O)[O]C(C)=O`, the Potency was 0.248 µM (active).
`[F][Sn]([c]1ccccc1)([c]1ccccc1)[c]1ccccc1`: the Potency was 0.692 µM (active).
Take `CC(=O)[O-].CC(=O)[O-].O.O.[Zn+2]`: the “cytotoxicity increase” value is -0.54%.
The same measure, in the same setting: the same measure for `CO/N=C(\C(=O)OC)c1ccccc1CO/N=C(\C)c1cccc(C(F)(F)F)c1`: 0.0169%; for `CNC(=O)/C=C(\C)OP(=O)(OC)OC`: 7.32%.
Regarding `Nc1nc(N)c(N)c(N)n1`, the Potency is 55.2 µM (active).
Regarding `Nc1ccccc1-c1ccccc1`, the “cytotoxicity increase” value was 8.15%.
On to `O=S(=O)(NS(=O)(=O)C(F)(F)F)C(F)(F)F`, for which the Potency is 48.9 µM (active).
On to `O=C(NC(=O)c1ccccc1Cl)Nc1ccc(OC(F)(F)F)cc1`, for which the “cytotoxicity increase” value is 0.324%.
Same read-out and setting: the same measure for `CCC(C)Nc1c([N+](=O)[O-])cc(C(C)(C)C)cc1[N+](=O)[O-]` (stereo not drawn): 1.4%; for `O=C(N[C@H]1N=C(c2ccccc2F)c2cccc3c2N(CC3)C1=O)c1cc2ccccc2[nH]1`: 23.1% [at 35.3 µM].
Still for that read-out and setting: the same measure for `C[C@H]1[C@H](c2ccc(Cl)cc2)SC(=O)N1C(=O)NC1CCCCC1`: 2.09%; for `CC(C)(C)c1ccc(OP(=O)(Oc2ccccc2)Oc2ccccc2)cc1`: 4.73%.
As to `Clc1ccc(C(c2ccc(Cl)cc2)C(Cl)Cl)cc1`, the “cytotoxicity increase” value is 7.69%.
Consider `CC1=C2C[C@H]3[C@@H](CC=C4C[C@@H](O)CC[C@@]43C)[C@@H]2CC[C@]12O[C@@H]1C[C@H](C)CN[C@H]1[C@H]2C`, for which the Potency was 26.8 µM (active).
In the case of `Oc1cccc(Cl)c1Cl`, the “cytotoxicity increase” value is -1.63%.
Turning to `Cc1c([N+](=O)[O-])c(C)c([N+](=O)[O-])c(C(C)(C)C)c1[N+](=O)[O-]`, the “cytotoxicity increase” value was 15.8%.
Same read-out and setting: the same measure for `CCOC(=O)Cc1ccccc1`: 2.3%.

The values are drawn from PubChem BioAssay (Tox21).
